TRHR agonist – agonists of human TRH receptor. AID 493084. activation, % at 2 µM. actives 0.18% (n = 360,000). TRHR cells, calcium flux fluo-8, FDSS agonist mode; note: 0% is about no effect
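TRHR-expressing cells loaded with fluo-8 calcium dye; 23 nL library compound pin-transferred, kinetic FDSS fluorescence (Ex 480/Em 530) recorded about 180 s for agonist-induced calcium release, before a 10 nM TRH EC20 addition for potentiator mode.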
TRHR enhancer – TRH receptor (human) allosteric enhancement | P34981 | TRHR cells, fluo-8 calcium fluorescence, EC20 TRH enhancement | enhancement, % at 2 µM | actives 0.66% (n = 360,000); in the data active = enhancement above about 30%; note: 0% is about no effect
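TRHR-expressing cells loaded with fluo-8 calcium dye were read kinetically (ex 480/em 530) during compound addition, then stimulated with an EC20 of TRH (10 nM final). Enhancement of the Gq-mediated intracellular calcium response was scored.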
D1 antagonist – antagonists of human D1 dopamine receptor; P21728; HEK293 TREx D1 cells, calcium flux, dopamine EC80; active compounds read low; activity change, negative = inhibition, % at 10 µM; actives 3.2% (n = 360,000); AID 504652; in the data active = activity change below about -30%; note: % is set by controls: 0 for no effect and ±100 for the full control effect
Target sequence (P21728 whole entry, looked up): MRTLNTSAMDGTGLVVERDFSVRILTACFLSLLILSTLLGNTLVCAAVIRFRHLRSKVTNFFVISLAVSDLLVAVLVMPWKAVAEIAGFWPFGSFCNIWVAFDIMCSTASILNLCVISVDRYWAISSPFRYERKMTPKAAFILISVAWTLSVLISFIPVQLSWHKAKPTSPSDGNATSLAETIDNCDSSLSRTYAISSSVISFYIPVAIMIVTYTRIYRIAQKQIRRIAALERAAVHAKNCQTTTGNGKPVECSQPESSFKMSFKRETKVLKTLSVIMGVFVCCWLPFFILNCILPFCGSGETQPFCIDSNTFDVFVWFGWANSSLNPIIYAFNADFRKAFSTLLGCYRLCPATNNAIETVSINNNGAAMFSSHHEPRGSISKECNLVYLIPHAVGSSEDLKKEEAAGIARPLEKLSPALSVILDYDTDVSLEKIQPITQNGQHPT
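Antagonism measured as reduced calcium response to an EC80 dopamine addition following 180 s compound pre-read; cells were inducible HEK293 Trex D1 plated overnight at 30 C, read kinetically at 1 cycle/sec.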
D1 PAM – human D1 dopamine receptor positive modulation | P21728 | HEK293 TREx D1 cells, calcium flux, dopamine EC20 potentiation | potentiation, % at 10 µM | actives 0.036% (n = 360,000); in the data active = potentiation above about 30%; note: 0% is about no effect
D1 ag – activates the human D1 dopamine receptor. P21728. HEK293 T-REx D1 cells, calcium flux, agonist mode. activation, % at 2 µM. actives 1% (n = 360,000); note: 0% is about no effect
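Inducible HEK293 T-REx D1 cells, force-coupled to calcium signalling, were plated at 4000 cells/well with tetracycline and held overnight at 30 C. After no-wash calcium dye loading, compound-evoked calcium rise over 180 s flagged agonists.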
Starred values were filed as active, the others as inactive; . = not tested or not shown; ! = a repeat was not active. Only some compounds are listed: those with a hit (about 4.7% of all), similar ones and a draw of the others. Cut-off read from the data, not from the text of the source, unless noted: active = activation above about 30%; inactive = the rest.

SMILES	TRHR agonist	TRHR enhancer	D1 antagonist	D1 PAM	D1 ag
COC(=O)c1sccc1S(=O)(=O)N(CC(=O)Nc1ccccc1F)c1ccccc1	0	-14	-3	-1	4
Cc1nc(Nc2ccccc2)sc1C(=O)c1ccc(F)cc1	0	1	-6	-3	0
Cc1ccc2cc(NC(=O)c3ccc(C(C)(C)C)cc3)ccc2n1	-1	3	-15	1	0
COCC(C)N1CCC(Oc2cccc(C(=O)NCCc3ccccc3)c2)CC1 (stereo not drawn)	1	9	-39*	-12	13
CC1=C(C(=O)NCc2ccc(Cl)cc2)C2(CCCCCC2)OC1=O	0	5	8	4	45*
CSc1ccccc1OCc1cc(C(=O)N(C)Cc2cnccn2)no1	-1	9	-3	2	0
Cc1ccccc1-c1noc(CSc2nc(-c3ccc(F)cc3)cc(=O)[nH]2)n1	0	16	-5	-6	0
O=C(c1ccco1)N1CCN(S(=O)(=O)c2ccccc2)CC1	0	8	7	-5	4
COc1ccc(Cc2nnc(NC(=O)c3ccccc3F)s2)cc1	-1	5	9	9	8
Cc1ccc(C(=O)NCCCNC(=O)c2ccco2)cc1	0	-9	-3	-3	2
Cc1ccccc1-c1nc(CN2CCC(C(=O)NCc3cccnc3)CC2)c(C)o1	-1	4	-4	-4	-4
O=C(CSc1nnc(CNC(=O)c2c(F)cccc2Cl)o1)Nc1cccc(F)c1	0	-4	-33*	-3	8
CCc1ccccc1NC(=O)CCC(=O)N1CC(C)Oc2ccc(C)cc21 (stereo not drawn)	0	-5	-29	5	0
CCOc1cc(CNCc2ccccc2)ccc1OCc1ccc(Cl)cc1	4	12	-20	3	35*
COc1ccc(CNCCc2ccc(Cl)cc2)cc1OCc1ccccc1	0	21	-19	-3	58*
CC(C)N(C(=O)Cn1cc(SCC(=O)Nc2ccccc2F)c2ccccc21)C(C)C	0	-11	-28	-6	5
O=C(O)CCCn1cc(NC(=O)COc2ccccc2F)cn1	-1	1	-39*!	1	8
Cc1ccc(Nc2ncc(C(=O)Nc3ccc(F)cc3F)c3ccccc23)cc1Cl	1	2	13	-1	5
NC(=S)NNC(=O)C12CC3CC(CC(C3)C1)C2	32*	-10	-24	8	185*
CCCN(C(=O)CCNC(=O)c1ccc(Cl)cc1)c1c(N)n(Cc2ccccc2)c(=O)[nH]c1=O	0	-4	-31*	.	10
COc1cc(Cl)c(C)cc1NC(=O)COc1ccccc1[N+](=O)[O-]	0	32*	0	-4	-1
CC(C)NC(=O)Cn1c(SCC(=O)N2CCc3ccccc3C2)nc2ccccc21	0	-11	12	0	2
CCCc1cc(C(=O)NCc2ccco2)no1	0	-2	-35*	-9	0
COc1ccc(C2(C)NC(=O)N(CC3CCCCC3)C2=O)cc1 (stereo not drawn)	0	-5	-52*	-5	12
CCCCc1nc(SCc2ccc([N+](=O)[O-])cc2)n[nH]1	0	-3	-30*	-1	1
SMILES	TRHR agonist	TRHR enhancer	D1 antagonist	D1 PAM	D1 ag
O=C(NNC(=S)NC(=O)c1cccc([N+](=O)[O-])c1)c1ccc(Br)cc1	6	-7	4	-3	32*
CCN(CC)CCNC(=O)C(C)c1nn(CC)c(=O)c2ccccc12 (stereo not drawn)	1	2	-57*	3	1
Cc1nc(-c2ccccc2)sc1C(=O)CSc1ccc(Cl)cc1	1	-3	-4	-2	10
Cc1ccccc1OC(=O)CSc1nnc(-c2ccc3c(c2)OCO3)o1	0	-3	7	-2	-1
CCOC(=O)c1c(C)[nH]c(C2=NNC(=Nc3ccc(OCC)cc3)SC2)c1C	-1	4	-72*	-16	-2
COc1cccc(OCCNC(=O)Nc2cc(F)c(F)cc2Cl)c1	-1	-5	-40*	20	9
Cc1ccc(CNC(=O)CSCc2ccc(F)cc2)cc1	0	-5	-36*!	-1	1
C=Cc1ccc(Cn2ccn(-c3ccc(F)c(F)c3)c(=O)c2=O)cc1	0	-5	-26	-4	3
COc1cc(/C=C/C(=O)CC(=O)/C=C/c2ccc(O)c(OC)c2)ccc1O	107*	-3	-59*	-2	334*
COc1ccc(C(=O)NCCc2cnc[nH]2)cc1OC	1	-2	7	-4	2
CN(CC1CCOCC1)C(=O)c1ccc2nc(Cc3cccc(Cl)c3)oc2c1	0	8	1	7	3
O=C(Nc1nc(-c2ccc(Cl)cc2)cs1)C1CCCO1 (stereo not drawn)	0	1	-8	-7	-1
COc1ccc(-c2noc(CCC(=O)NCCCN3CCC(Cc4ccccc4)CC3)n2)cc1	3	8	-54*	-10	56*
CC1(C)N([O-])C2=C(c3ccccc3C2=O)[N+](=O)C1(C)C	0	1	-32*	-2	2
C/C(=N\NC(=O)c1cc(C)oc1C)c1ccc2ccccc2c1	0	3	-42*	-1	4
CCOc1ccc(-c2nc(CSCC(=O)NCc3ccco3)c(C)o2)cc1	0	-4	-37*	-6	4
CC(=O)N1CCCc2cc(S(=O)(=O)N(C)CC(=O)Nc3ccc(C)cc3C)ccc21	0	1	-12	-3	3
Cc1nn(-c2ccccc2)c(OC(=O)c2ccc(Br)cc2)c1S(=O)(=O)c1ccccc1	-1	6	0	-2	3
O=C(CSc1nc2sc3c(c2c(=O)[nH]1)CCCC3)Nc1ccccc1F	1	-7	-11	1	5
O=C(CCN1C(=O)c2ccccc2C1=O)Nc1ccccc1C(F)(F)F	0	-1	-1	0	0
CCCn1nc2cc(C(=O)NCCc3cccs3)ccc2c1OCC	-1	-23	-83*	-12	1
COc1ccc(SCCN2CC[C@@H](C(C)(C)C)CCC2=O)cc1	0	7	.	0	25
CSC1=C(C#N)C(c2ccccc2Cl)C(C(=O)c2cccs2)C(O)(C(F)(F)F)N1 (stereo not drawn)	0	0	-31*	-8	1
COc1ccc(C(=O)N(C)CCCC2CCCC2)cc1OC1CCN(C(C)C)CC1	0	3	-47*	-3	17
N#C/C(=C(/O)c1cccc(F)c1)c1nc2ccccc2s1	3	11	-35*	-6	23
Cc1ccc(NC(=O)CCCn2c(=S)[nH]c3ccsc3c2=O)cc1C	-1	-30	3	8	2

Source: PubChem BioAssay
